Hits are enriched below; roughly 2.3% of the tested compounds scored in any of these assays.
HSP90 refold inh: inhibitors of HSP90 luciferase refolding in rabbit reticulocyte lysate. AID 1789. luciferase refolding luminescence, 3 h. inhibition, % at 5.6 µM. hit rate 0.91% among 290,000;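 active = inhibition above the screen-wide mean plus 3 SD, computed separately per campaign, cut at about 16% in these data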;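 note: inhibitors lower the luminescence because luciferase stays unfolded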
SENP8 block-1: blocks human SENP8 cleavage of Nedd8 substrate; Q96LD8; recombinant SENP8, Nedd8 substrate fluorescence; inhibition, % at 20 µM; hit rate 0.64% among 360,000; AID 602440; in the data active = inhibition mostly above about 40%, no sharp cut-off; inactive = mostly below about 27%
LGR2 antag: Drosophila LGR2 receptor signaling inhibition | AID 720647 | hit rate 0.35% among 380,000 | HEK293 LGR2, CRE-luciferase, bursicon-stimulated, 4 h | inhibition, % at 9.99 µM;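 active = drop in luminescence signal, shown as inhibition above about 50% in the replicate tests, limit read from the data, passing the limit was not always enough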;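 note: agonist challenge used bursicon conditioned medium at about half maximal strength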
SENP6 block: SENP6 protease inhibition | Q9GZR1 | Recombinant SENP6 catalytic domain, aminoluciferin luminescence | inhibition, % at 10 µM | hit rate 1.8% among 330,000 | AID 2599;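 active = inhibition above about 50% at the single tested dose, limit read from the data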
SENP7 block: SENP7 protease inhibition; inhibition, % at 5 µM; hit rate 1.5% among 330,000; Q9BQF6; recombinant SENP7, Z-RLRGG-aminoluciferin luminescence, 40 min;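 active = inhibition above about 50% at the single test dose, limit read from the data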
Target sequence (Q9BQF6 706-1050 limits assumed): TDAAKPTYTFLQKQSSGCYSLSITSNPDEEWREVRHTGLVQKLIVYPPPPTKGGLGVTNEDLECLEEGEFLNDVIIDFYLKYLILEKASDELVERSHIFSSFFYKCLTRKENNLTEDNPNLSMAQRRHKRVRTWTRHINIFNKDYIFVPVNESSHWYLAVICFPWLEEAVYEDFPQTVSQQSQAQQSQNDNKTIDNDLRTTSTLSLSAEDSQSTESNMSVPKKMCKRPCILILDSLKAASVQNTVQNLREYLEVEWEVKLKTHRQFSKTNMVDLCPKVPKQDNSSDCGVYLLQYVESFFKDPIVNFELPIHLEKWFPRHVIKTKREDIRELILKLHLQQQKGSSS
SENP8 block-2: inhibitors of human SENP8 protease; Q96LD8; purified SENP8, Z-RLRGG-aminoluciferin cleavage, luminescence; inhibition, % at 10 µM; hit rate 1.2% among 330,000; AID 2540; in the data active = inhibition above about 50%
HSP90 confirm: HSP90 inhibition, confirmation assay; inhibition, % at 5.9 µM; hit rate 64% among 2,300; shares compounds with HSP90 refold inh; AID 1846; rabbit reticulocyte lysate, luciferase refolding luminescence, 3 h; in the data active = inhibition above about 18%
luciferase ctr: firefly luciferase inhibition, HSP90 counter-screen | shares compounds with HSP90 refold inh | purified native firefly luciferase, luminescence | inhibition, % at 5.9 µM | hit rate 48% among 2,300 | AID 1847;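 active = inhibition above the mean inhibition of all tested sample wells plus 3 SD, cut at about 10% in these data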
SENP8 conf-1: human SENP8 inhibition, confirmed. shares compounds with SENP7 block. Recombinant SENP8, Z-RLRGG-aminoluciferin luminescence, 60 min. inhibition, % at 12.5 µM. hit rate 40% among 6,200;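 active = mean inhibition across replicates above about 50%, limit read from the data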
SENP6 conf: confirmation of human SENP6 protease inhibitors | recombinant SENP6, Z-RLRGG-aminoluciferin luminescence | hit rate 58% among 6,200 | shares compounds with SENP7 block | inhibition, % at 12.5 µM | AID 488915
SENP7 conf: human SENP7 inhibition, confirmed; shares compounds with SENP7 block; recombinant SENP7, Z-RLRGG-aminoluciferin luminescence, 40 min; inhibition, % at 12.5 µM; hit rate 69% among 6,200
Casp3 select: caspase-3 inhibition (SENP selectivity assay) | hit rate 60% among 6,200 | inhibition, % at 12.5 µM | purified caspase-3, Z-DEVD-aminoluciferin luminescence, 60 min | AID 488918 | shares compounds with SENP7 block;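 active = mean inhibition above about 50%, limit read from the data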
Target sequence (P42574 28-227 limits assumed): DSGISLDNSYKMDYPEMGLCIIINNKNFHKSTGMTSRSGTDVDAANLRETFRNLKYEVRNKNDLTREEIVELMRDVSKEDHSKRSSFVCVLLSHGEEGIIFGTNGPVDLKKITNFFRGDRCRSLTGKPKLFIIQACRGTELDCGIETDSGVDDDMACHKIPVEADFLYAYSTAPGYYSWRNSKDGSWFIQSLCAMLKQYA
Luc interf: interferes with luciferase luminescence in SENP counter-screen; shares compounds with SENP7 block; Pre-incubated SENP8/Z-RLRGG-aminoluciferin, luciferase luminescence interference; inhibition, % at 12.5 µM; hit rate 39% among 6,200; AID 488919;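 active = mean inhibition above about 50% when retested at one dose, limit read from the data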
SENP8 conf-2: confirmation of human SENP8 protease inhibitors; inhibition, % at 25 µM; shares compounds with SENP8 block-1; purified SENP8, Nedd8-AMC/pro-Nedd8 cleavage fluorescence, 30 min; hit rate 15% among 1,400; AID 624319; in the data active = inhibition mostly above about 39%, no sharp cut-off; inactive = mostly below about 34%
Of the large screens only hits and unclear results are named; the others gave an inactive call (follow-up assays come after a bar, where shown).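 Rule for the calls, unless noted: active = mean inhibition above about 50% in the one-dose retest (limit read from the data); inactive = the rest.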

Cc1nonc1C(=O)N/N=C/c1ccc([N+](=O)[O-])o1	none
CC(C)(C)c1ccc(C(=O)O/N=C(\N)c2ccccc2)cc1	HSP90 refold inh 69, LGR2 antag 91, SENP6 block 93, SENP7 block 95, SENP8 block-2 90 | HSP90 confirm 25 | luciferase ctr 20 | SENP8 conf-1 96 | SENP6 conf 96 | SENP7 conf 102 | Casp3 select 92 | Luc interf inactive
C/C(=N\Nc1nncc2ccccc12)c1ccc(O)cc1	HSP90 refold inh 20, SENP6 block 67 | HSP90 confirm 32 | luciferase ctr 12 | SENP8 conf-1 inactive | SENP6 conf inactive | SENP7 conf inactive | Casp3 select inactive | Luc interf inactive
N/C(=N\OC(=O)c1ccc2c(c1)OCO2)c1cccc(Br)c1	SENP6 block 94.7, SENP7 block 97.5, SENP8 block-2 96.2 | SENP8 conf-1 96.8 | SENP6 conf 97.9 | SENP7 conf 102.3 | Casp3 select 96.6 | Luc interf 51.0
CCCNC(=O)[C@@H]1[C@@H](CO)[C@@H]2Cn3c(ccc(-c4ccccc4F)c3=O)[C@@H]2N1C(=O)C1CCC1	none (no result: HSP90 refold inh, SENP8 block-1, SENP6 block, SENP7 block, SENP8 block-2)
CC(=O)Nc1cccc(NC(=O)c2cc3ccccc3o2)c1	SENP6 block 84, SENP7 block 84, SENP8 block-2 62 (no result: LGR2 antag) | SENP8 conf-1 79 | SENP6 conf 78 | SENP7 conf 95 | Casp3 select 88 | Luc interf 83
CC(=O)c1ccc(OC(=O)c2ccc(-n3nc(C)cc3C)cc2)cc1	none
N/C(=N\OC(=O)c1ccc2c(c1)OCO2)c1cccnc1	SENP6 block 74.3, SENP7 block 80.4, SENP8 block-2 50.8 (no result: LGR2 antag) | SENP8 conf-1 57.7 | SENP6 conf 57.1 | SENP7 conf 86.8 | Casp3 select 87.8 | Luc interf 69.3
O=C(c1cc(-c2ccc(Cl)cc2Cl)on1)N1CCCCCC1	HSP90 refold inh 18.8, SENP6 block 73.1, SENP7 block 54.4, SENP8 block-2 55.5 | HSP90 confirm 34.0 | luciferase ctr 18.4 | SENP8 conf-1 62.5 | SENP6 conf 60.4 | SENP7 conf 82.4 | Casp3 select inactive | Luc interf inactive
CCOc1ccccc1Nc1nc(-c2sc(NC(=O)c3cccc(Cl)c3)nc2C)cs1	HSP90 refold inh 73.1, SENP6 block 84.1, SENP7 block 77.0, SENP8 block-2 68.3 (no result: LGR2 antag) | HSP90 confirm 33.0 | luciferase ctr inactive | SENP8 conf-1 inactive | SENP6 conf inactive | SENP7 conf inactive | Casp3 select inactive | Luc interf inactive
COc1ccc(CSc2nnnn2-c2ccc(C(N)=O)cc2)cc1[N+](=O)[O-]	none
Cc1nc(-c2ccc(NC(=O)c3ccccc3)cc2)cs1	HSP90 refold inh 20.6, SENP6 block 97.3, SENP7 block 97.0, SENP8 block-2 93.7 | HSP90 confirm 39.6 | luciferase ctr 27.9 | SENP8 conf-1 86.8 | SENP6 conf 97.0 | SENP7 conf 100.7 | Casp3 select 95.8 | Luc interf 83.0
CCN1CCN(c2nc(N)c([N+](=O)[O-])c(Nc3ccc(C)c(C)c3)n2)CC1	none (no result: LGR2 antag)
COc1ccc(-c2oc3c(OC)c(OC)c(OC)c(O)c3c(=O)c2OC)cc1OC	none (no result: LGR2 antag)
CCC(=O)N1CC2(C1)CN(S(C)(=O)=O)[C@H](CO)c1[nH]c3cc(OC)ccc3c12	none (no result: HSP90 refold inh, SENP8 block-1, SENP6 block, SENP7 block, SENP8 block-2)
COc1ccc(NC(=O)Nc2ccc3c(c2)[C@H]2C[C@@H](CC(=O)NC4CCCC4)O[C@@H](CO)[C@H]2O3)cc1	none (no result: HSP90 refold inh, SENP8 block-1, SENP6 block, SENP7 block, SENP8 block-2)
O=C1CCC(=O)N1c1ccc(-c2nc3ccccc3s2)cc1	HSP90 refold inh 46, SENP6 block 89, SENP7 block 94, SENP8 block-2 70 | HSP90 confirm 74 | luciferase ctr 66 | SENP8 conf-1 inactive | SENP6 conf 62 | SENP7 conf 83 | Casp3 select 72 | Luc interf inactive
CCCNC(=O)N(C)C[C@@H]1Oc2ncc(-c3ccncc3)cc2C(=O)N([C@@H](C)CO)C[C@H]1C	none (no result: HSP90 refold inh, SENP8 block-1, SENP6 block, SENP7 block, SENP8 block-2)
COc1ccccc1/C=C/C=N/Nc1cccc(C(=O)O)c1	HSP90 refold inh 57, SENP6 block 98, SENP7 block 87, SENP8 block-2 95 | HSP90 confirm 64 | luciferase ctr 49 | SENP8 conf-1 99 | SENP6 conf 100 | SENP7 conf 102 | Casp3 select 80 | Luc interf 98
Cc1ccc(S(=O)(=O)N(C)C[C@H]2Oc3ccc(NC(=O)Cc4ccccc4)cc3CC(=O)N([C@@H](C)CO)C[C@@H]2C)cc1	none (no result: HSP90 refold inh, SENP8 block-1, SENP6 block, SENP7 block, SENP8 block-2)
CC(=O)N(C)c1ccc(NC(=S)Nc2cccc3ccccc23)cc1	SENP6 block 68, SENP8 block-2 59 | SENP8 conf-1 inactive | SENP6 conf inactive | SENP7 conf inactive | Casp3 select inactive | Luc interf inactive
COc1ccc(C(=O)O/N=C(\N)c2ccccc2)cc1	HSP90 refold inh 25, LGR2 antag 79, SENP6 block 97, SENP7 block 100, SENP8 block-2 97 | HSP90 confirm 43 | luciferase ctr 79 | SENP8 conf-1 99 | SENP6 conf 100 | SENP7 conf 103 | Casp3 select 98 | Luc interf 98
CC(C)NC(=O)Nc1ccc2c(c1)C(=O)N([C@H](C)CO)C[C@@H](C)[C@H](CN(C)Cc1ccc(Cl)c(Cl)c1)OCCCC[C@@H](C)O2	none (no result: HSP90 refold inh, SENP8 block-1, SENP6 block, SENP7 block, SENP8 block-2)
Cc1oc(-c2ccc3c(c2)OCCO3)cc1C(=O)NCC(=O)O	HSP90 refold inh 90.0, SENP6 block 80.6, SENP8 block-2 80.9 | HSP90 confirm 94.5 | luciferase ctr 79.3 | SENP8 conf-1 inactive | SENP6 conf 93.4 | SENP7 conf 97.7 | Casp3 select 80.7 | Luc interf 90.9
CC(C)c1ccc2oc(-c3ccc(N)cc3)nc2c1	HSP90 refold inh 23, SENP6 block 94, SENP7 block 93, SENP8 block-2 86 (no result: LGR2 antag) | HSP90 confirm 50 | luciferase ctr 46 | SENP8 conf-1 94 | SENP6 conf 95 | SENP7 conf 100 | Casp3 select 69 | Luc interf 94
CCc1cc2cc(C(=O)Nc3ccccc3F)sc2s1	SENP6 block 50, SENP7 block 92 (no result: LGR2 antag) | SENP8 conf-1 inactive | SENP6 conf 58 | SENP7 conf 98 | Casp3 select 80 | Luc interf inactive
Cc1ccc2nc(-c3ccc(N)cc3)sc2c1	HSP90 refold inh 50, LGR2 antag 82, SENP6 block 95, SENP7 block 98, SENP8 block-2 95 | HSP90 confirm 69 | luciferase ctr 66 | SENP8 conf-1 96 | SENP6 conf 98 | SENP7 conf 102 | Casp3 select 92 | Luc interf inactive
CCOC(=O)c1oc2ccc(S(=O)(=O)N3CCOCC3)cc2c1C	none
C[n+]1cccc2c(Br)ccc([O-])c21	HSP90 refold inh 19, SENP8 block-1 117, SENP6 block 95, SENP7 block 87, SENP8 block-2 93 | HSP90 confirm inactive | luciferase ctr inactive | SENP8 conf-1 inactive | SENP6 conf inactive | SENP7 conf inactive | Casp3 select inactive | Luc interf inactive | SENP8 conf-2 69
O=C1/C(=C/c2ccco2)CCC1C1CCCC1 (stereo not drawn)	SENP6 block 92, SENP7 block 73, SENP8 block-2 77 | SENP8 conf-1 inactive | SENP6 conf 77 | SENP7 conf 95 | Casp3 select 57 | Luc interf inactive
CCC(=O)N1C[C@@H](C)[C@H](OC)CN(C)C(=O)c2ccc(NC(=O)c3cc(C)on3)cc2OC[C@@H]1C	none (no result: HSP90 refold inh, SENP8 block-1, SENP6 block, SENP7 block, SENP8 block-2)
Cc1ccc(S(=O)(=O)N[C@H](C(=O)N2CCC(C(=O)NCC(=O)O)CC2)C(C)C)cc1	none (no result: LGR2 antag)
